Measured values: PubChem BioAssay AID1845226 (National Center for Advancing Translational Sciences (NCATS), 2023)
Inconclusive results are not listed. Entries that show only a call come without a potency. The source made the active and inactive calls. The call rests on the fitted dose curve; in most records, active means well fitted inhibition curve with a large enough effect; inconclusive means small, poorly fitted or top-dose-only effect; inactive means no such curve, though single readings can be large or run the other way.

Assay: Confirmatory fluorescence-based thiol-reactive (MSTI) qHTS assay for identification of artifact compounds
Settings: MSTI thiol-reactivity probe, 1 h; series mostly up to 39.2 µM
Outline: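 Compounds (qHTS) incubated 1 h at room temperature, light-protected, with 4 uM MSTI in 1X PBS pH 7.4, 2% DMSO. Fluorescence at 525/598 nm normalized to Acetyl-MSTI and MSTI, fitted to Hill equation.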
Potency means the concentration at half of the fitted maximal effect.

Compound | Potency
COc1cc2c(C(=O)N3CCN(c4ccc(F)cc4)CC3)cn(CC(C)C)c(=O)c2cc1OC | inactive
COc1ccc(NC(=O)C(C)n2nc(-c3cc(C)ccc3C)c3c(c2=O)CCCC3)cc1 (stereo not drawn) | inactive
CCCS(=O)(=O)N1CCCC(C(=O)NCCCOC)C1 (stereo not drawn) | inactive
Cc1ccc(NC(=O)Cn2c(=O)oc3cc(S(=O)(=O)N4CCCCC4)ccc32)c(Cl)c1 | inactive
COc1ccc(N2C(=O)NC(NS(=O)(=O)c3ccc(Cl)cc3)(C(F)(F)F)C2=O)cc1 (stereo not drawn) | inactive
O=C1CC(c2ccc(O)c(O)c2)Oc2cc(O)cc(O)c21 (stereo not drawn) | inactive
CCOc1ccc(NC(=O)CSc2nnc3scc(-c4ccccc4)n23)cc1 | inactive
O=C1CCCC2=C1C(c1[nH]ncc1Cl)NC(=NCCc1ccccc1)N2 (stereo not drawn) | inactive
COc1ccc(C2=NN(CCC(=O)NCCc3ccccc3)C(=O)CC2)cc1 | inactive
CCOC(=O)c1ccc(N2CCN(c3ccc(F)cc3)CC2)c(NC(=O)Nc2cccc(OC)c2)c1 | inactive
CCOC(=O)c1c(NC(=O)c2ccc(S(=O)(=O)N(CC)CC)cc2)sc2c1CCCCC2 | inactive
O=C(COc1ccccc1Cl)NCC1(N2CCOCC2)CCCCC1 | inactive
CCCCOc1ccc(C2C(=O)N(C3CCCCC3)CC(=O)N2CCCC)cc1 (stereo not drawn) | inactive
COc1ccc(-c2ccc(CCC(=O)O)n2-c2ccccc2O)cc1 | 4.33 µM (active)
Cc1ccc(-c2nnc(Nc3cccc(O)c3)c3ccccc23)cc1S(=O)(=O)N1CCN(C)CC1 | inactive
COC(=O)c1ccc(NC(=O)CC2C(=O)N(c3ccccc3)C(=O)N2Cc2cccs2)cc1 (stereo not drawn) | inactive
CC1(C)S[C@@H]2[C@H](NC(=O)C3(N)CCCCC3)C(=O)N2[C@H]1C(=O)O | inactive

Compound | Potency
Clc1ccccc1CNc1ncnc2nc[nH]c12 | inactive
CN(Cc1ccccc1)c1ncnc2c1nc1n2CCCC1 | inactive
CC1(C)S[C@@H]2[C@H](NC(=O)[C@H](N)c3ccccc3)C(=O)N2[C@H]1C(=O)O | inactive
O=C(Cn1cc(SCc2ccccc2F)c2ccccc21)N1CCCCC1 | inactive
Cc1cn(C2CCC(CO)O2)c(=O)[nH]c1=O (stereo not drawn) | inactive
COc1ccc(Nc2nc(Nc3ccc(OC)cc3OC)nc(N3CCOCC3)n2)c(OC)c1 | 6.12 µM (active)
O=c1cc(-c2cc(O)c(O)c(O)c2)oc2cc(O)cc(O)c12 | 12.2 µM (active)
CCOc1ccc(CNC(=O)c2cnc(SC)nc2CC)cc1 | inactive
CCOc1ccccc1NC(=O)CSc1nc2c(oc3ccccc32)c(=O)n1-c1ccc(F)cc1 | inactive
COc1ccc(NC(=O)Nc2cccc(-c3noc(C)n3)c2)cc1 | inactive
CC(C)c1cnc2c(c1SCC(=O)Nc1cccc([N+](=O)[O-])c1)c(=O)n(C)c(=O)n2C | inactive
COc1ccc(C2Nc3ccccc3C(=O)N2CC(C)(C)C)cc1COc1ccc(NC(C)=O)cc1 (stereo not drawn) | inactive
COC(=O)c1c(OCc2ccccn2)cc(=O)n2c1CCN(C(=O)c1n[nH]c3c1CCCC3)CC2 | inactive
CCOc1ccc(CCNC(=O)c2ccc3c(c2)nc2n3CCOC2)cc1OCC | inactive
COc1ccc(CNC(=O)c2nnn(CC(=O)Nc3cc(C)cc(C)c3)c2N)cc1 | inactive
CCCC12CN3CC(C)(CN(C1)C3c1ccc(CC)cc1)C2=O (stereo not drawn) | inactive
